Bioassay records from PubChem.
VACV Venus inh = inhibitors of vaccinia virus (Venus reporter). hit rate 0.46% among 330,000. Potency, µM (doses to about 36.5 µM), actives largely listed as inhibitors. Vaccinia virus Venus reporter expression, fluorescence; calls by dose curve; tested in A549 cells; note: nearly all actives have a fitted effect of over 30% in size
Sm TGR block = S. mansoni TGR enzyme inhibition; purified TGR, DTNB reduction, TNB absorbance 405 nm; Q962Y6; Potency, µM (titrated, usually from 114 µM), actives largely listed as inhibitors; hit rate 3% among 360,000; AID 485364; note: nearly all actives have a fitted effect of over 60% in size
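Kinetic colorimetric format: TGR-catalysed, NADPH-driven DTNB reduction monitored via TNB absorbance. Enzyme dispensed at 20 nM; compound exposure 15 min at room temperature before reaction start.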
Vaccinia mCherry = vaccinia inhibition (mCherry reporter) | Potency, µM (series often up to 36.5 µM), most hits filed as inhibitors | hit rate 0.63% among 310,000 | Vaccinia virus mCherry reporter infection, fluorescence; calls by dose curve; tested in A549 cells; note: nearly all actives have a fitted effect of over 35% in size
FMDV inh = blocks foot and mouth disease virus | FMDV antiviral cell-based qHTS | Potency, µM (series often up to 57.9 µM), hits mostly inhibitors | hit rate 1.2% among 410,000 | AID 1159524; calls by dose curve; tested in HEK293T cells; note: read-out not given here; nearly all actives have a fitted effect of over 45% in size
HCV inhibitor = HCV inhibition. Huh7.5.1 HCVcc-Cre infection, luciferase reporter, 44 h. hit rate 3.4% among 340,000. Potency, µM (titrated, usually from 41.8 µM), hits mostly inhibitors. AID 651820
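Seed cells (1,000/well) for 4 h; treat with compound and infect with HCVcc-Cre, moi about 0.5. Incubate 44 h, then detect luciferase activity.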
HCMV inh = human cytomegalovirus inhibition; AID 1259415; activity change, negative = inhibition, % at 57.5 µM; HFF cells, HCMV-luciferase reporter, 72 h; stronger effect = lower value; hit rate 4.5% among 410,000; in the data active = activity change below about -60%; inconclusive = no clear call, values can overlap the other calls; inactive = above about -39%
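Cell-based, HFFs, 1000 cells/well, 16 h 37C; cpds in DMSO + HCMV-luc, MOI 1 PFU/cell; 72 h 37C; OneGlo luminescence after 5 min RT; norm. to buffer vs Salinomycin 10uM.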
Numbers stand for hits; [ ] = dose if it differs, or a comment. Compounds with a hit are over-represented: about 9.3% of the library has one in this group of screens. Unless noted, calls come from the whole dose curve; as a rule, active = well fitted curve in the direction sought with a large enough effect; inconclusive = small, poorly fitted or top-dose-only effect, or another doubt; inactive = no such curve, though single readings can be large; an effect the other way counts as inactive or inconclusive.

For COc1ccc(C2C(C#N)=C(N)Oc3c2ccc2cccnc32)cc1OC (centres undefined) the results were VACV Venus inh inconclusive, Vaccinia mCherry 8.91µM, FMDV inh inactive, HCV inhibitor inactive and HCMV inh -100.5.
`O=C(N/N=C/c1cc(Br)c(O)c(Br)c1)c1cccnc1` gave VACV Venus inh inactive, Sm TGR block 89.1µM, Vaccinia mCherry inactive, FMDV inh inactive, HCV inhibitor inactive and HCMV inh inactive.
For O=C(COc1ccccc1Cl)Nc1nc(-c2ccncc2)cs1 the results were VACV Venus inh inactive, Vaccinia mCherry inactive, FMDV inh inconclusive, HCV inhibitor 22.4µM and HCMV inh inactive.
COc1cc(C=C2C(=O)OC(C)(C)OC2=O)ccc1OCC(=O)Nc1ccccc1 was read as VACV Venus inh inactive, Sm TGR block inactive, Vaccinia mCherry inactive, FMDV inh inactive, HCV inhibitor inactive and HCMV inh inactive.
For Cc1cc(C)c(C(=O)COc2cccnc2[N+](=O)[O-])cc1C the results were VACV Venus inh inactive, Sm TGR block 16µM, FMDV inh inconclusive, HCV inhibitor inactive and HCMV inh inactive.
`Oc1ccc(F)c2cccnc12` gave VACV Venus inh inactive, Sm TGR block inactive, Vaccinia mCherry inactive, FMDV inh inactive, HCV inhibitor inconclusive and HCMV inh inactive.
Cn1ccnc1C(O)c1cc(C(C)(C)C)c(O)c(C(C)(C)C)c1 (centres undefined) was read as VACV Venus inh inactive, Sm TGR block 17.8µM, Vaccinia mCherry inactive, HCV inhibitor inactive and HCMV inh inconclusive.
O=c1oc2ccccc2cc1-c1cn2ccccc2n1 was read as VACV Venus inh inconclusive, Sm TGR block inactive, Vaccinia mCherry inactive, FMDV inh 7.94µM, HCV inhibitor inconclusive and HCMV inh -63.4.
For O=[N+]([O-])c1ccc2nc(/C=C/c3ccc(Cl)cc3)[nH]c2c1 the results were VACV Venus inh inconclusive, Sm TGR block inactive, Vaccinia mCherry inactive, HCV inhibitor inconclusive and HCMV inh -85.8.
Screening Cc1cc(/C=C2\Cc3ccccc3C2=O)c(C)n1-c1ccccc1 returned VACV Venus inh inactive, Sm TGR block inactive, Vaccinia mCherry inactive, FMDV inh 13µM, HCV inhibitor inconclusive and HCMV inh inconclusive.
Screening CC(C)n1ncc2c(C(=O)O)cc(C3CC3)nc21 returned Sm TGR block inactive, FMDV inh inactive, HCV inhibitor inactive and HCMV inh inactive.
Screening Cn1cc([N+](=O)[O-])c(C(=O)Nc2ccc(C3CCCCC3)cc2)n1 returned Sm TGR block inactive, FMDV inh inactive, HCV inhibitor inconclusive and HCMV inh -99.8.
`COCCCNc1nc2c(c(=O)[nH]c(=O)n2C)n1CC(O)COc1cccc(C)c1` (centres undefined) gave VACV Venus inh inactive, Sm TGR block inactive, FMDV inh inactive, HCV inhibitor inactive and HCMV inh inactive.
Screening Cn1c2c(c(=O)n(C)c1=O)C(c1ccc(Br)cc1)C(C#N)=C(N)N2 (centres undefined) returned Sm TGR block inactive, FMDV inh inactive, HCV inhibitor inactive and HCMV inh inactive.
`COc1ccc(-n2nnnc2C2CCN(S(=O)(=O)c3cc(Cl)ccc3OC)CC2)cc1` gave VACV Venus inh inconclusive, Sm TGR block inactive, Vaccinia mCherry inactive, FMDV inh inconclusive and HCMV inh -78.2.
COC(=O)c1ccc(CN2C(=O)C(C)N(C(=O)c3c(F)cccc3F)c3ccccc32)cc1 (centres undefined) was read as Sm TGR block inactive, FMDV inh inconclusive, HCV inhibitor inconclusive and HCMV inh inactive.
`COCCCNC(=O)N1CCN(c2nnc(C)c3c(C)n(-c4ccc(Cl)cc4)nc23)CC1` gave VACV Venus inh inconclusive, Sm TGR block inactive, Vaccinia mCherry 8.91µM, FMDV inh inactive and HCMV inh inactive.
c1ccc(C2=Nn3c(nnc3-c3ccncc3)SC2)cc1 was read as VACV Venus inh inactive, Sm TGR block inactive, Vaccinia mCherry inactive, FMDV inh inactive, HCV inhibitor inactive and HCMV inh -73.2.
O=[N+]([O-])c1cccc(C=Nc2cccc3ccccc23)c1O was read as VACV Venus inh inactive, Sm TGR block inactive, Vaccinia mCherry inconclusive, FMDV inh inactive, HCV inhibitor inactive and HCMV inh inactive.
CCOc1ccccc1-c1cc(C(=O)N/N=C/c2ccc(O)c(OC)c2)c2ccccc2n1 was read as VACV Venus inh inactive, Sm TGR block inactive, Vaccinia mCherry 13µM, FMDV inh inconclusive, HCV inhibitor inactive and HCMV inh inactive.
Screening CNC(=O)CO/N=C/c1ccc(N(C)C)cc1 returned VACV Venus inh inactive, Sm TGR block inactive, Vaccinia mCherry inactive, FMDV inh inactive, HCV inhibitor inactive and HCMV inh inactive.
`CC(=O)c1ccccc1OCc1ccc(S(=O)(=O)Cc2ccccc2)cc1` gave Sm TGR block inactive, FMDV inh inconclusive, HCV inhibitor 10µM and HCMV inh -70.5.
`CN1C(C)(C)CC(O)(C(=O)O)CC1(C)C` gave VACV Venus inh inactive, Vaccinia mCherry inactive, FMDV inh inactive and HCMV inh inactive.
`O=C(Nc1ccc(Cl)c(C(F)(F)F)c1)C1CCN(S(=O)(=O)c2cccc3nonc23)CC1` gave VACV Venus inh inactive, Sm TGR block inactive, Vaccinia mCherry inactive, FMDV inh 32µM and HCMV inh inconclusive.
Screening Cc1ccc(Sc2ccc(NC(=O)CCN3C(=O)NC4(CCCC4)C3=O)cc2)c(C)c1 returned Sm TGR block inactive, FMDV inh inconclusive, HCV inhibitor 4µM and HCMV inh inactive.
`Cc1ccc(NC(=O)CO/N=C/c2ccccc2C)c(C)c1` gave VACV Venus inh inactive, Sm TGR block inactive, Vaccinia mCherry inactive, FMDV inh inactive, HCV inhibitor inactive and HCMV inh inactive.
Screening Cc1cccc(-c2nnc3n2N=C(c2ccccc2)CS3)c1 returned Sm TGR block inactive[11.4 µM], FMDV inh inactive, HCV inhibitor inconclusive and HCMV inh inconclusive.
For COc1ccc(CCNC(=O)C(=O)NCC(c2cccs2)S(=O)(=O)c2ccccc2)cc1 (centres undefined) the results were VACV Venus inh inconclusive, Sm TGR block inactive, Vaccinia mCherry inconclusive, FMDV inh 28.2µM and HCMV inh inactive.
For CC(C)Cc1cc(C(=O)N2N=C(C(F)F)CC2(O)C(F)F)c2ccccc2n1 (centres undefined) the results were Sm TGR block inactive, FMDV inh inactive, HCV inhibitor inconclusive and HCMV inh inactive.
For CCn1c(SCC(=O)NNC(=O)c2ccccc2)nnc1-c1ccco1 the results were VACV Venus inh inactive, Sm TGR block inactive, Vaccinia mCherry inactive, FMDV inh inactive, HCV inhibitor inactive and HCMV inh inactive.
Screening CCN(CC(=O)Nc1c(F)cccc1F)C(=O)CCSc1ccc(C)cc1 returned VACV Venus inh inactive, Sm TGR block inactive, Vaccinia mCherry inactive, FMDV inh inactive, HCV inhibitor inactive and HCMV inh inactive.
CCOC(=O)C1=C(C)N(c2ccc(OC)cc2)C(=O)/C1=C\c1cccs1 was read as Sm TGR block inactive, FMDV inh inconclusive, HCV inhibitor 13µM and HCMV inh -62.
